# A number with no mark means an inactive call.
# Test system: HCC1569
# Test: H1.0 immunofluorescence intensity relative to DMSO (% of DMSO); higher = stronger H1.0 induction, active = 140 or more
# Conditions: concentration: 10 µM; 24 h
# Method in brief: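 H1.0 nuclear intensity or cell number is expressed as percent of the plate control, with the median of replicates taken. HCC1569 and TDF cells were treated with compounds at 10 µM for 24 h at 37 °C, in triplicate, then fixed and immunostained for H1.0 with DAPI as a nuclear stain. HCC1569 values were smoothed to correct for positional effects.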
# 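Further: TDF is a line of transformed human dermal fibroblasts of mesenchymal origin.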
row,Compound,H1.0 immunofluorescence intensity
1,CC(CCc1ccccc1)NC(C)C(O)c1ccc(O)cc1.Cl (centres undefined) [Nylidrin hydrochloride],96.5
2,Br.COC(=O)C1=CCCN(C)C1,82.8
3,COc1cc(CC(C)N)c(OC)cc1I.Cl (racemic),88.9
4,CN1CCC23CCCCC2C1Cc1ccc(O)cc13.O=C(O)C(O)C(O)C(=O)O [Dextrorphan D-tartrate],89.2
